The list is not random: actives were taken first. Their share in the collection is about 13%.
HCV inh = blocks hepatitis C virus. Huh7.5.1 HCVcc-Cre infection, luciferase reporter, 44 h. Potency, µM (series often up to 41.8 µM), for the others: at the top dose activity change, negative = inhibition, usual class: inhibitors. 3.4% of 340,000 active; also: potency is read from the fitted curve at half-maximal effect
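Compounds are dispensed onto cells plated 4 h earlier at 1,000 per well, with HCVcc-Cre virus (about 0.5 moi) added next. Following 44 h of culture, luminescent signal is measured for 15 sec after 15 min with substrate at room temperature.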
HCMV inh = human cytomegalovirus inhibition; 4.5% of 410,000 active; AID 1259415; activity change, negative = inhibition, % at 57.5 µM; HFF cells, HCMV-luciferase reporter, 72 h; stronger effect = lower value; in the data active = activity change below about -60%; inconclusive = no clear call, values can overlap the other calls; inactive = above about -39%
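Luciferase read-out from HCMV-luciferase-infected HFFs (MOI 1 PFU/cell) 72 h post infection at 37C; compounds added after 16 h cell attachment; activity normalized between buffer-only basal and Salinomycin (10uM) inhibitor controls.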
Pf growth 48h = inhibits P. falciparum growth in the first generation, 48 h. P. falciparum luciferase growth in erythrocytes, 48 h. Potency, µM (highest dose often 28.7 µM), for the others: at the top dose activity change, negative = inhibition, usual class: inhibitors. 5.9% of 310,000 active. AID 504832; also: potency is read from the fitted curve at half-maximal effect
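First compound was added to culture medium, then infected red cells at 0.1% parasitemia and 2% hematocrit (final). After incubation at 37 C under 5% CO2, luciferase detection reagent was dispensed and light output recorded.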
Pf growth 96h = P. falciparum growth inhibition at 96 hour, primary screen for plastid delayed-death inhibitors | Potency, µM (top dose mostly 28.7 µM), for the others: at the highest dose activity change, negative = inhibition, most hits filed as inhibitors | 6.9% of 320,000 active | AID 504834 | P. falciparum luciferase reporter growth, 96 h; also: potency is read from the fitted curve at half-maximal effect
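Cell-based qHTS: luciferase-tagged P. falciparum in erythrocytes (2% hematocrit, 0.05% parasitemia final) incubated with compounds for 96 hours, 37 C, 5% CO2; luciferase detection reagent then added and luminescence measured.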
An asterisk follows results filed as active; ? = inconclusive; . = no result shown. Unless noted, calls follow the shape of the dose curve; as a rule, active = well fitted inhibition curve with a large enough effect; inconclusive = small, poorly fitted or top-dose-only effect, or another doubt; inactive = no such curve, though single readings can be large or run the other way. % is scaled to controls: 0 for no effect and ±100 for the full control effect.

SMILES | HCV inh | HCMV inh | Pf growth 48h | Pf growth 96h
CCN(CC)CCNC(=O)c1cc(-c2cccnc2)nc2ccc(S(=O)(=O)N3CCC(C)CC3)cc12 | 3.8% | ? | ? | 13.1µM*
COc1ccc(OC)c(N(C)S(=O)(=O)c2ccc3c(c2)NC(=O)CC(=O)N3)c1 | . | -2.8 | . | .
COc1ccc(-c2n[nH]c(C)c2-c2cc(OC)ccc2O)cc1 | 7.9% | 43.2 | 20.3% | .
CCOC(=O)c1c(NC(C)=O)sc2c(OCC(O)CN(CC)CC)c(Br)ccc12 (centres undefined) | 5.62µM* | -101.2* | -21.2% | 7.38µM*
CCOC(=O)c1nnc2cc(-c3ccccc3)nn2c1C | -7.2% | -23.4 | . | 14.7µM*
CCCN(CC(=O)Nc1cccc(S(N)(=O)=O)c1)CC(=O)Nc1ccc(F)c(F)c1F | ? | 8.6 | -0.6% | 3.3%
CCOc1ccc(S(=O)(=O)Nc2cccc(OC)c2)cc1 | 10µM* | ? | . | 43.0%
Cc1cccc([C@@H]2[C@@H]3C(=O)N(Cc4ccccc4)C(=O)[C@@H]3[C@]3(Cc4ccc(Cl)cc4)C(=O)N(c4ccccc4)C(=O)N23)c1 | 1.8% | 5.6 | ? | ?
CCOc1ccc(NS(=O)(=O)c2ccc3ncsc3c2)cc1 | -4.6% | -10.7 | -4.9% | 3.7µM*
CCOc1ccc(CCNC(=O)c2cc3sc(Cl)cc3n2C)cc1OCC | 7.08µM* | -9.5 | -5.7% | -5.8%
Cc1ccc(CNc2nc(NCC3CC3)nc3ccsc23)c(C)c1 | . | -77.1* | . | .
CC(=O)N1CCN(c2ccc(N)cc2)CC1 | . | -73.7* | 171.1% | 147.8%
COc1cc(CNC2CCCC2)cc(Cl)c1OCc1ccc(F)cc1 | 1.26µM* | 33.7 | ? | 99.4%
Cc1ccccc1NC(=O)c1ccc2c(c1)N(C)CCS2 | ? | 104.6 | 39.5% | 13.1µM*
CC(=O)Nc1ccc2nc(NC(=O)COc3ccc([N+](=O)[O-])cc3)sc2c1 | 6.1% | 3.3 | 31.4% | -2.4%
Cc1c(C(=O)Nc2ccc(F)cc2F)oc2c1-c1nn(Cc3c(F)cccc3Cl)cc1CC2 | . | -33.7 | . | .
O=C(c1cnn2c(C(F)(F)F)cc(-c3cccs3)nc12)N1CCN(C(c2ccccc2)c2ccccc2)CC1 | ? | -23.0 | 0.928µM* | ?
Fc1ccccc1C(NCCc1ccc(Cl)cc1)c1nnc(-c2ccccc2)o1 (centres undefined) | . | 6.2 | . | .
NS(=O)(=O)c1ccc(CCNC(=O)Cn2c(-c3cccs3)cc3ccccc32)cc1 | . | 13.7 | . | .
Cc1ccc(NC(=O)NCc2ccco2)cc1[N+](=O)[O-] | . | -32.1 | . | .
Cc1ccccc1CSc1nc(-c2cccc(F)c2)nc2c1Cc1c(CO)cnc(C)c1O2 | . | 12.5 | . | .
CS(=O)(=O)N1CCN(C(=O)COc2ccc3ccccc3c2)CC1 | 14.7% | 0.0 | 2.08µM* | 16.6%
CCCn1c(N)c(C(=O)CSc2nnc(Cc3ccccc3)o2)c(=O)n(C)c1=O | 10µM* | -32.3 | 8.28µM* | ?
O=C(COc1ccc(F)cc1)NCc1ccc2c(c1)CCN2C(=O)c1ccc(F)cc1 | . | 11.7 | . | .
COCCn1nnnc1C(c1ccc(OC)c(OC)c1)N1CCN(c2nc3ccccc3s2)CC1 (centres undefined) | -12.6% | 13.2 | 13.1µM* | 2.94µM*
SMILES | HCV inh | HCMV inh | Pf growth 48h | Pf growth 96h
COc1ccc(Cl)cc1NC(=O)C(=O)NCc1ccc(Cl)cc1 | . | -9.3 | . | .
Cc1cccc(-c2nc(CN3CCCC(C(=O)NC4CCCCCC4)C3)c(C)o2)c1 (centres undefined) | ? | 27.3 | ? | ?
COC(=O)c1[nH]c2cccc(Cl)c2c1NC(=O)CN(C)C1CCCCC1 | ? | 37.6 | ? | 8.28µM*
CCOc1ccc(CCN2C(=S)N([C@@H](CC(C)C)CN3CCCC3CN3C(=S)NC[C@@H]3Cc3ccc(O)cc3)C[C@@H]2Cc2ccccc2)cc1 (some centres undefined) | 10µM* | -38.9 | . | .
Cc1ccc(CNC(=O)Cc2ccc(-n3c(=O)[nH]c4ccsc4c3=O)cc2)cc1 | 2.0% | -61.7* | 20.7% | ?
COc1cc(-c2nc3ccc4ccccc4c3c3c2CCC3)cc(OC)c1O | ? | -31.2 | -78.2% | 18.8%
O=C(C[N+]1(CC#Cc2ccccc2)CCCCC1)c1ccc(Cl)cc1 | -24.6% | -26.7 | ? | -21.7%
COc1ccccc1NC(=O)C1CCN(c2cnccn2)CC1 | . | -12.2 | . | .
COC(=O)c1c(-c2cccs2)csc1NC(=O)c1cc(OC)c(OC)c(OC)c1 | . | -32.2 | . | .
Cc1ccc(-n2ncc(C(=O)NCC3CCN(C4CCCC4)C3)c2C2CCN(C(=O)OC(C)(C)C)CC2)cc1 (centres undefined) | -24.1% | ? | ? | ?
COc1ccc2c(c1)CC/C(=C\c1ccc(OC)c(Cn3nc(C)cc3C)c1)C2=O | 3.98µM* | -9.3 | . | 8.8%
